Among the data in PubChem BioAssay (NCI) are growth inhibition values, retold here.

Where “and” joins values, the source holds several entries; their conditions need not be identical. Equal values may be shown once. Compounds without any hit were thinned out: in the full panel of roughly 79,000, 15% have a hit. A number with no mark means an inactive call. Calls of active or inactive are those of the source. Rule as the data show it: active = growth inhibition above about 70%; inactive = the rest.

One assay can be described thus: NCI Yeast Anticancer Drug Screen. Data for the cln2 rad14 strain (AID 165).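 Also: 0% = growth equal to vehicle treated cultures.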 The note with it: S. cerevisiae cln2 rad14 strain, stronger effect = higher value; at 50.0 µM unless noted. A digest of the protocol:
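Strain: cln2 rad14 yeast, altered in cell cycle control and DNA damage repair. Read-out: growth inhibition vs vehicle.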
Turning to `COC(=O)C1(CC(=O)c2c(C)[nH]c3ccccc23)NC(=S)NC(=O)C1C#N` (stereo not given), the growth inhibition was -5.15%.

In the case of `O=C1NC(N/N=C\C(O)C(O)C(O)CO)=N/C1=C/c1ccc(Cl)cc1` (stereo not given), the growth inhibition is 36.8% and 26.8%.

As to `O=c1[nH]c2cc(Cl)c([N+](=O)[O-])cc2o1`, the growth inhibition was -18.1%.

For `COc1cccc(-c2cc(=O)c3cc(C)cnc3[nH]2)c1`, the growth inhibition was -2.4%.

As for `COc1cc2c3cc1Oc1cc(ccc1O)C[C@@H]1c4c(cc(OC)c(O)c4Oc4ccc(cc4)C[C@@H]3[N+](C)(C)CC2)CC[N+]1(C)C`, the growth inhibition is 68.6%.

Regarding `CC(C)(CN1CCCCC1)C(=O)CC(SCCN)c1ccc(Cl)cc1` (stereo not given), the growth inhibition was 31.2%.

Consider `COc1cc(OC)c(I)cc1Cl`, for which the growth inhibition is 13.4%.

For `CCCCN1CCC(N)=NC1=O`, the growth inhibition is 9.2%.

With `CCO/C(C)=N\OC(=O)C(F)(F)F`, the growth inhibition is -15.6%.

Consider `COC(=O)c1nnn(-c2ccc(Cl)cc2C)c1C(=O)c1ccc(OC)cc1`, for which the growth inhibition is -2.45%.

With `CC(O)CNc1nc(N)[nH]c(=O)c1[N+](=O)[O-]` (stereo not given), the growth inhibition was -41.5%.

`CC1=NN(c2ccc(S(=O)(=O)O)cc2)C(=O)C1N=Nc1ccc(-c2ccc(N=Nc3ccc(O)c(C(=O)O)c3)c(C)c2)cc1C` (stereo not given): the growth inhibition is 17.1%.

As for `O=C(O)c1cc([N+](=O)[O-])cc([N+](=O)[O-])c1-c1ccccc1`, the growth inhibition is -13.4%.

Take `N#Cc1c(N2CCCC2)nsc1Nc1ccc(F)cc1`: the growth inhibition was -16%.

Take `CC(C)CCO/N=C(\N)N=C(N)N`: the growth inhibition was 2.7%.

Regarding `O=C(NSN1CCOCC1)c1ccccc1`, the growth inhibition is -45.6%.

As for `O=C(NO)c1ccccc1`, the growth inhibition is 21.8%.

`N#CCCC(C#N)(CCC#N)C(N)=O`: the growth inhibition is -49.6%.

Take `CCCCCCCCCCCCC(C)O` (stereo not given): the growth inhibition is 5.05%.

Take `FC(F)(F)c1ccc2ccc3ccc(Cl)cc3c2c1`: the growth inhibition is -10.4%.

On to `Nc1ncnc2c1ncn2CC(O)CN(CCO)CCO` (stereo not given), for which the growth inhibition is 8.2%.

In the case of `CSC(N)=Nc1cccc2ccccc12`, the growth inhibition was -10.9%.

For the compound `O=C(c1ccc([N+](=O)[O-])cc1)N(Cc1ccccc1)Cc1ccccc1` (tested in a mixture with another compound), the growth inhibition is -10.9%.

As for `O=C(O)Cc1ccc(C(=O)O)cc1`, the growth inhibition was -13.4%.

For the compound `C=C1c2nc3ccccc3n2C=C(c2ccccc2)N1c1ccc(OC)cc1`, the growth inhibition is -5.85%.

In the case of `CC1CC(=O)Nc2nc3ccccc3n21` (stereo not given), the growth inhibition is -44.9%.

Consider `COc1ccc2[nH]c3ccccc3c(=O)c2c1`, for which the growth inhibition was -66.4%.

Consider `OC1(C2(O)CCCC2)CCCC1`, for which the growth inhibition was 6.75%.

As for `Cc1ccc(C(CC(=O)C(C)(C)CN2CCCCC2)SCCS(=O)(=O)O)cc1` (stereo not given), the growth inhibition is 9.4%.

With `CC1=CC(=O)CC(C)(C)C1`, the growth inhibition is 6.4%.

`C=C1CC(c2ccccc2)(c2cccs2)OC1=O` (stereo not given): the growth inhibition is 14.3%.

Turning to `Cc1cc(=O)[nH]c2[nH]c(=O)ccc12`, the growth inhibition was -6.35%.

For `Cn1c(=O)c2nc(SCC(=O)O)n(C)c2n(C)c1=O`, the growth inhibition is -10.1%.

As to `CCOC(=N)n1c(=O)n(C2=NCCN2)c2ccccc21`, the growth inhibition was 1.95%.

As to `CC(C)C1N(N2C(=O)CS(=O)(=O)C2C(C)C)C(=O)CS1(=O)=O` (stereo not given), the growth inhibition is 6.75%.

Take `COC(=O)c1cccc(C(=O)OC)c1`: the growth inhibition is 5.2% and -1.7%.

As for `CC1=C(C)C(C#N)(C(=O)CBr)C(=N)O1` (stereo not given), the growth inhibition is 0%.

For `c1ccc2c(c1)ccc1c[n+]3ccccc3cc12`, the growth inhibition is 44.5%.

In the case of `CN(C)c1c2ccccc2c(NC=O)c2ccccc12`, the growth inhibition is 24.6%.

For `CNS(=O)(=O)c1ccc(C)c(C)c1`, the growth inhibition is -10.7%.

The next assay in a line: NCI Yeast Anticancer Drug Screen. Data for the bub3 strain (AID 167). The note with it: S. cerevisiae bub3 mutant strain, stronger effect = higher value; at 50.0 µM unless noted. The method in brief:
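Yeast carrying a defined mutation is treated with each compound, and growth is compared with that of vehicle-exposed cells to give inhibition.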
Consider `COC(=O)C1(CC(=O)c2c(C)[nH]c3ccccc23)NC(=S)NC(=O)C1C#N` (stereo not given), for which the growth inhibition is -11.1%.

For `O=C1NC(N/N=C\C(O)C(O)C(O)CO)=N/C1=C/c1ccc(Cl)cc1` (stereo not given), the growth inhibition was 38.1% and 43%.

`O=c1[nH]c2cc(Cl)c([N+](=O)[O-])cc2o1`: the growth inhibition is -14.9%.

Take `COc1cccc(-c2cc(=O)c3cc(C)cnc3[nH]2)c1`: the growth inhibition was 18.8%.

Take `COc1cc2c3cc1Oc1cc(ccc1O)C[C@@H]1c4c(cc(OC)c(O)c4Oc4ccc(cc4)C[C@@H]3[N+](C)(C)CC2)CC[N+]1(C)C`: the growth inhibition was -35.6%.

`CC(C)(CN1CCCCC1)C(=O)CC(SCCN)c1ccc(Cl)cc1` (stereo not given): the growth inhibition was 46.9%.

As for `COc1cc(OC)c(I)cc1Cl`, the growth inhibition was -29.2%.

As to `CCCCN1CCC(N)=NC1=O`, the growth inhibition was -5.6%.

For the compound `CCO/C(C)=N\OC(=O)C(F)(F)F`, the growth inhibition is 1.35%.

`COC(=O)c1nnn(-c2ccc(Cl)cc2C)c1C(=O)c1ccc(OC)cc1`: the growth inhibition was -9.1%.

In the case of `CC(O)CNc1nc(N)[nH]c(=O)c1[N+](=O)[O-]` (stereo not given), the growth inhibition was -9.95%.

On to `CC1=NN(c2ccc(S(=O)(=O)O)cc2)C(=O)C1N=Nc1ccc(-c2ccc(N=Nc3ccc(O)c(C(=O)O)c3)c(C)c2)cc1C` (stereo not given), for which the growth inhibition is 23.4%.

In the case of `O=C(O)c1cc([N+](=O)[O-])cc([N+](=O)[O-])c1-c1ccccc1`, the growth inhibition is 44.6%.

Turning to `N#Cc1c(N2CCCC2)nsc1Nc1ccc(F)cc1`, the growth inhibition is 4.4%.

Take `CC(C)CCO/N=C(\N)N=C(N)N`: the growth inhibition is -1.75%.

On to `O=C(NSN1CCOCC1)c1ccccc1`, for which the growth inhibition is 2.5%.

As for `O=C(NO)c1ccccc1`, the growth inhibition was -4%.

For the compound `N#CCCC(C#N)(CCC#N)C(N)=O`, the growth inhibition is 5.2%.

As to `CCCCCCCCCCCCC(C)O` (stereo not given), the growth inhibition was -21.1%.

Take `FC(F)(F)c1ccc2ccc3ccc(Cl)cc3c2c1`: the growth inhibition is 21.6%.

Regarding `Nc1ncnc2c1ncn2CC(O)CN(CCO)CCO` (stereo not given), the growth inhibition is -10.8%.

Turning to `CSC(N)=Nc1cccc2ccccc12`, the growth inhibition is -34.2%.

Turning to `O=C(c1ccc([N+](=O)[O-])cc1)N(Cc1ccccc1)Cc1ccccc1` (tested in a mixture with another compound), the growth inhibition was 26.8%.

With `O=C(O)Cc1ccc(C(=O)O)cc1`, the growth inhibition was 13.2%.

Consider `C=C1c2nc3ccccc3n2C=C(c2ccccc2)N1c1ccc(OC)cc1`, for which the growth inhibition is 17.5%.

`CC1CC(=O)Nc2nc3ccccc3n21` (stereo not given): the growth inhibition was -21.8%.

Consider `COc1ccc2[nH]c3ccccc3c(=O)c2c1`, for which the growth inhibition is 3%.

For the compound `OC1(C2(O)CCCC2)CCCC1`, the growth inhibition is 18%.

Take `Cc1ccc(C(CC(=O)C(C)(C)CN2CCCCC2)SCCS(=O)(=O)O)cc1` (stereo not given): the growth inhibition is 4.3%.

Take `CC1=CC(=O)CC(C)(C)C1`: the growth inhibition is 17.1%.

With `C=C1CC(c2ccccc2)(c2cccs2)OC1=O` (stereo not given), the growth inhibition is 90.5% (active).

For the compound `Cc1cc(=O)[nH]c2[nH]c(=O)ccc12`, the growth inhibition is -2.2%.

Regarding `Cn1c(=O)c2nc(SCC(=O)O)n(C)c2n(C)c1=O`, the growth inhibition was 5.35%.

Consider `CCOC(=N)n1c(=O)n(C2=NCCN2)c2ccccc21`, for which the growth inhibition is 22.2%.

For `CC(C)C1N(N2C(=O)CS(=O)(=O)C2C(C)C)C(=O)CS1(=O)=O` (stereo not given), the growth inhibition is -9.15%.

`COC(=O)c1cccc(C(=O)OC)c1`: the growth inhibition was -1.9% and 19.4%.

In the case of `CC1=C(C)C(C#N)(C(=O)CBr)C(=N)O1` (stereo not given), the growth inhibition was 33.1%.

For the compound `c1ccc2c(c1)ccc1c[n+]3ccccc3cc12`, the growth inhibition was 9.25%.

Turning to `CN(C)c1c2ccccc2c(NC=O)c2ccccc12`, the growth inhibition was -1.05%.

For `CNS(=O)(=O)c1ccc(C)c(C)c1`, the growth inhibition is 23.1%.
